Values joined by “and” are separate entries in the source; they are usually repeats but may differ in a detail not shown here. Identical values can stand only once. Results filed as inconclusive are left out. Where a call stands in place of a potency, no number is given. Active and inactive are the calls of the source. The call rests on the fitted dose curve; in most records, active means well fitted cell-killing curve with a large enough effect in the repeat runs; inconclusive means weak or mixed curves, or effect the other way; inactive means no such curve, though single readings can be large or run the other way.
Potency means the concentration at half of the fitted maximal effect.

The assay is described as follows: qHTS assay to identify small molecule antagonists of the vitamin D receptor (VDR) signaling pathway - cell viability counter screen (AID 743225). Further: nearly all actives have a fitted effect of over 50% in size. To be noted: VDR-bla HEK293T viability, CellTiter-Glo luminescence, 16 h; series mostly up to 61 µM. The source says:
U.S. Tox21 Program National Center for Advancing Translational Sciences [NCATS] NIH Chemical Genomics Center [NCGC] U.S. Environmental Protection Agency [EPA] National Institutes of Environmental Health Sciences [NIEHS] National Toxicology Program [NTP] U.S. Food and Drug Administration [FDA] Tox21 Assay Overview: The vitamin D receptor (VDR), a member of nuclear hormone receptor superfamily, plays a critical role in calcium homeostasis and bone metabolism. It is also involved in cell differentiation and growth, and thrombogenicity. To identify the compounds that inhibit VDR signaling, the VDR-UAS-bla HEK 293T cell line (Invitrogen, Carlsbad, CA, USA) containing a beta-lactamase reporter gene under the control of an upstream activator sequence (UAS) was used to screen the Tox21 10K compound library. The cytotoxicity of the Tox21 compound library against the VDR-bla cell line was tested in parallel by measuring the cell viability using CellTiter-Glo assay (Promega, Madison, WI) in the same wells.
Tox21 Assay Protocol Summary: VDR-bla cells were dispensed at 2,000 cells/5 uL of assay medium per well into black wall/clear-bottom 1536-well plates using a Multidrop Combi (Thermo Fisher Scientific, Waltham, MA) dispenser. After the assay plates were incubated at a 37C and 5% CO2 for 4 h, 23 nL of compounds dissolved in DMSO, positive controls or DMSO only was transferred to the assay plate by a Pintool station (Kalypsys, San Diego, CA), followed by addition of 1 uL of 1-alpha, 25-Dihydroxy Vitamin D3 (3 nM, final concentration in the wells) using a Bioraptr Flying Reagent Dispenser (FRD) workstation (Beckman Coulter, Indianapolis, IN). The plates were incubated at 37C and 5% CO2 for 16 h, and then 1 uL of LiveBLAzerTM B/G FRET substrate was added using a Bioraptr FRD. The plates were incubated at room temperature for 2 h and fluorescence intensity was measured by an Envision plate reader (PerkinElmer, Shelton, CT). For cell viability readout that measures cytotoxicity, 3 ul/well of CellTiter-Glo reagent was added into the assay plates using a Bioraptr FRD. After 30 min incubation at room temperature, the luminescence intensity in the plates was measured using a ViewLux plate reader (PerkinElmer).
For the molecule `COP(=O)(OC)OC`, the Potency result was “inactive”.

On to `COc1ccc(C=O)cc1`, for which the Potency entry is “inactive”.

Turning to `C#C[C@]1(O)CC[C@H]2[C@@H]3CCC4=CC(=O)CC[C@]4(C)[C@H]3CC[C@@]21C`, the Potency entry was “inactive”.

`O=[N+]([O-])c1cccc2ccccc12`: the Potency entry was “inactive”.

On to `CC(C)=CC1C(C(=O)OCc2coc(Cc3ccccc3)c2)C1(C)C` (stereo not given), for which the Potency entry is “inactive”.

On to `O=C(O)CC[N+](=O)[O-]`, for which the Potency result is “inactive”.

On to `Oc1cc(Cl)ccc1Oc1ccc(Cl)cc1Cl`, for which the Potency is 7.08 µM (active) and 23.9 µM (active).

In the case of `Cc1ccc2c(c1N)C(=O)c1ccccc1C2=O`, the Potency result is “inactive”.

Consider `CC(C)N(C(=O)SCC(Cl)=C(Cl)Cl)C(C)C`, for which the Potency entry is “inactive”.

For `CCCCN(CCCC)N=O`, the Potency entry was “inactive”.

Take `Nc1ccc(Cl)c(Cl)c1`: the Potency result is “inactive”.

For `N#CCCCl`, the Potency result was “inactive”.

Turning to `CC1(C)C(C=C(Cl)Cl)C1C(=O)OC(C#N)c1cccc(Oc2ccccc2)c1` (stereo not given), the Potency entry was “inactive”.

`C=C(C)C(=O)OCC1CO1` (stereo not given): the Potency result is “inactive”.

On to `Oc1cc(Cl)c(Cl)cc1Cl`, for which the Potency entry was “inactive”.

Turning to `O=C1C=CC(=O)C=C1`, the Potency entry was “inactive”.

For `N#CC(Br)Br`, the Potency result is “inactive”.

For `CCCCNC(=O)n1c(NC(=O)OC)nc2ccccc21`, the Potency entry is “inactive”.

With `CCC(C)(C)c1ccc(O)cc1`, the Potency result was “inactive”.

Consider `O=P(Oc1ccccc1)(Oc1ccccc1)Oc1ccccc1`, for which the Potency result was “inactive”.

With `O=[N+]([O-])c1c(Cl)c(Cl)c(Cl)c(Cl)c1Cl`, the Potency result was “inactive”.

For `Oc1ccc(-c2ccccc2)cc1`, the Potency result is “inactive”.

Turning to `O=S(=O)(Oc1ccc(Cl)cc1)c1ccc(Cl)cc1`, the Potency entry is “inactive”.

As to `Nc1ccc(-c2ccccc2)cc1`, the Potency result was “inactive”.

Regarding `Nc1cccnc1`, the Potency entry is “inactive”.

Take `CCN(CC)N=O`: the Potency result is “inactive”.

Regarding `C=CCc1ccc2c(c1)OCO2`, the Potency result is “inactive”.

For the molecule `c1ccc(N=Nc2ccccc2)cc1`, the Potency result is “inactive”.

Turning to `C=C(C)[C@H]1Cc2c(ccc3c2O[C@@H]2COc4cc(OC)c(OC)cc4[C@@H]2C3=O)O1`, the Potency result was “inactive”.

Turning to `c1ccc(NNc2ccccc2)cc1`, the Potency entry is “inactive”.

For the molecule `CC(C)C(=O)OCC(C)(C)C(OC(=O)C(C)C)C(C)C` (stereo not given), the Potency entry is “inactive”.

Take `CCc1cccc(CC)c1N(COC)C(=O)CCl`: the Potency result was “inactive”.

On to `C1=Cc2cccc3cccc1c23`, for which the Potency result is “inactive”.

As to `NCc1cccnc1`, the Potency entry is “inactive”.

As to `C[C@]12CCC(=O)C(O)=C1CC[C@@H]1[C@@H]2CC[C@]2(C)C(=O)CC[C@@H]12`, the Potency result is “inactive”.

On to `CCCCCCCCC(=O)NCc1ccc(O)c(OC)c1`, for which the Potency result was “inactive”.

Consider `Cc1cccc(N)c1N`, for which the Potency result was “inactive”.

`CC(C)(OOC(C)(C)c1ccccc1)c1ccccc1`: the Potency entry was “inactive”.

For `COc1ccc(C(CN(C)C)C2(O)CCCCC2)cc1` (stereo not given), the Potency result is “inactive”.

Take `CCCCC(CC)COC(=O)c1ccc(C(=O)OCC(CC)CCCC)c(C(=O)OCC(CC)CCCC)c1` (stereo not given): the Potency entry is “inactive”.

The values above are taken from PubChem BioAssay (Tox21).
